Most compounds without a hit are left out; they make up all but 3.5% or so of the library.
FBW7 activator = activators of human E3 ligase FBW7; 650,000 tested, 0.13% active; Q969H0; AlphaScreen FBW7–phospho-cyclin E peptide binding, activator screen; normalized activity (activation), % at 26.1 µM; in the data active = normalized activity above about 1.9%;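 note: purified mutant Fbw7 with reduced substrate affinity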
Target sequence (Q969H0 whole entry, looked up): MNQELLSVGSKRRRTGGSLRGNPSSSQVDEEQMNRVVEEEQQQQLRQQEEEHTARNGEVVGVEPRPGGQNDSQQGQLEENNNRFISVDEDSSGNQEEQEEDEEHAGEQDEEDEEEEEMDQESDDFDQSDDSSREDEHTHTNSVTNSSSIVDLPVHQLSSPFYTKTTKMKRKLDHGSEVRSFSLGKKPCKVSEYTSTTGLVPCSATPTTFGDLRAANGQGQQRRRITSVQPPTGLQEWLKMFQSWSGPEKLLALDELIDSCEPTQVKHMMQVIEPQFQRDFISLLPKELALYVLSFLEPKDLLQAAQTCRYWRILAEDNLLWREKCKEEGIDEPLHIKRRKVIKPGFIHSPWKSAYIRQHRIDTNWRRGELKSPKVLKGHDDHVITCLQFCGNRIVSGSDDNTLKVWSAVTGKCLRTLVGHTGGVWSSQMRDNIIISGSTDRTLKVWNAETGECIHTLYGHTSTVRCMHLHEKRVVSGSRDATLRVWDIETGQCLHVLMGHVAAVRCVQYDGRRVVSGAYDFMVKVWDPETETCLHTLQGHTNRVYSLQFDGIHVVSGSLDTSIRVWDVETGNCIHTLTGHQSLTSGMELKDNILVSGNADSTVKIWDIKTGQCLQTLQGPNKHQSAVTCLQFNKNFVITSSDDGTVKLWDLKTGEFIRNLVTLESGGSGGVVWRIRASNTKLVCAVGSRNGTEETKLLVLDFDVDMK
TEAD-YAP inh = TEAD-YAP interaction inhibition; 640,000 tested, 1.4% active; AID 1259422; inhibition, % at 9.12 µM; HEK-TIYL cells, TEAD-Gal4/YAP UAS-luciferase luminescence; in the data active = inhibition above about 32%;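 note: 0% = median of test compound wells and 100% = reference inhibitor wells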
GPR151 ag = activates the human receptor GPR151; Q8TDV0; PathHunter beta-arrestin GPR151 cells, luminescence; activation, % at 11.2 µM; 650,000 tested, 1% active; in the data active = activation above about 4.9%;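 note: 0% = median of compound wells and 100% = cells with positive control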
MITF primary = inhibitors of human MITF | AlphaScreen MITF homodimerization, bead proximity signal | inhibition, % at 2.6 µM | O75030 | AID 1259374 | 650,000 tested, 0.91% active; in the data active = inhibition above about 50%;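 note: 0% = vehicle wells with protein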
MITF inh conf = confirmation of human MITF inhibitors; shares compounds with MITF primary; AlphaScreen MITF homodimerization, biotin/His-MITF beads; inhibition, % at 2.6 µM; 4,700 tested, 16% active;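 active = inhibition above a cutoff derived from the DMSO control wells, cut at about 28% in these data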;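 note: 0% = MITF dimer wells with DMSO only; inhibitors lower the bead chemiluminescence by keeping MITF from dimerizing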
AS interf DR = AlphaScreen optical interference, dose response counter-screen; IC50, µM; shares compounds with MITF primary; 480 tested, 6% active; AlphaScreen optical interference counterscreen, cell-free; call rule not given here
AlphaScreen intf2 = AlphaScreen optical interference, counter-screen. shares compounds with MITF primary. 4,700 tested, 7.6% active. LysRS AlphaScreen counterscreen, signal interference, triplicate. inhibition, % at 2.6 µM;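 active = inhibition above a cutoff derived from the DMSO control wells, cut at about 30% in these data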
The depositor's hits bear a star; x = no result shown.

SMILES	FBW7 activator	TEAD-YAP inh	GPR151 ag	MITF primary	MITF inh conf	AlphaScreen intf2	others
COc1ccccc1CN1CCN(Cc2ccc(SC)cc2)CC1	0	-6	0	81*	13	15
CN1CCN(c2ccc([N+](=O)[O-])s2)CC1	0	5	-2	22	x	x
CCOc1ccc(CN2CCN(Cc3ccc(Cl)cc3)CC2)cc1	0	4	0	58*	20	14
CCCN1CCc2nc3ccncc3cc2C1	0	-15	-2	20	x	x
COc1ccc(CN2CCN(Cc3ccc(Br)cc3)CC2)cc1Br	-1	-3	0	33	x	x
CCN(CC)c1ncnc2c1ncn2[C@@H]1O[C@H](COP(=O)(O)OP(=O)(O)C(Br)(Br)P(=O)(O)O)C(O)[C@@H]1O (some centres not stated)	0	x	3	73*	88*	-23	AS interf DR=>6.5
CCN1CCN(Cc2ccccc2Cl)CC1	0	10	0	-11	x	x
CCOC(=O)c1c(CN2CCCC2)n(Cc2ccccc2)c2cc(Br)c(O)cc12	0	-17	1	-6	x	x
CCn1nc(/C=C/c2ccccc2)nc2c(=O)n(C)c(=O)nc1-2	-2	33*	-6	6	x	x
CSc1ccc(CN2CCN(Cc3ccc(Br)cc3)CC2)cc1	0	-2	2	78*	14	13
Cc1ccc(-c2nn(CCC#N)cc2C=O)cc1	0	-2	1	-5	x	x
CCOc1ccc(C=C2C(=O)NC(=S)NC2=O)cc1OCC	0	4	-1	5	x	x
CCOC(=O)C1=C(C)OC(N)=C(C#N)C12C(=O)Nc1ccc(Br)cc12 (configuration not stated)	0	0	1	4	x	x
CCn1c2ccccc2c2cc(CN3CCN(C)CC3)ccc21	0	4	0	63*	14	13
O=C(COc1ccccc1)N1CCN(Cc2cccc(F)c2)CC1	0	9	-1	45	x	x
CCOC(=O)C1C2NC(=S)N(c3ccccc3OC)C1(C)Oc1c(OCC)cccc12 (configuration not stated)	0	-1	-1	16	x	x
CN1CC([N+](=O)[O-])=C2N(C1)C(C)(C)N([O])C2(C)C	0	6	4	-14	x	x
O=C(c1ccncc1)N1CCN(C2C3CC4CC(C3)CC2C4)CC1 (configuration not stated)	0	11	1	76*	-3	-3
COc1cccc(CN2CCN(C(=O)COc3cccc(C)c3)CC2)c1	0	0	1	57*	-4	3
CCOc1ccc(NC(=O)CCc2nc(C3=CCN(C)CC3)no2)cc1	-2	2	-1	83*	93*	70*
CC1(C)CC(=O)c2sc(N[N+](=O)[O-])nc2C1	0	-13	0	84*	-1	-4
C=CCOC(=O)C1=C(C)OC(N)=C(C#N)C12C(=O)Nc1ccc([N+](=O)[O-])cc12 (configuration not stated)	0	2	1	8	x	x
COc1ccc2oc3c(c2c1)NC(=O)CN=C3c1ccc(F)cc1	0	1	-2	20	x	x
CCc1ccc(CN2CCN(Cc3ccc(Cl)cc3)CC2)cc1	0	4	0	76*	11	18
CCN1CCN(Cc2ccc(SC)cc2)CC1	0	4	1	39	x	x
SMILES	FBW7 activator	TEAD-YAP inh	GPR151 ag	MITF primary	MITF inh conf	AlphaScreen intf2	others
Cc1ccccc1CN1CCN(Cc2ccc3c(c2)OCO3)CC1	0	12	0	58*	2	4
CC(C)Nc1ccc([N+](=O)[O-])c2nonc12	0	-6	-1	-3	x	x
O=[N+]([O-])c1ccccc1CN1CCN(Cc2ccc(F)cc2)CC1	0	-23	0	68*	16	18
COc1ccccc1CN1CCN(Cc2ccc(Cl)cc2)CC1	0	-6	0	73*	8	10
CCc1ccc(CN2CCN(Cc3ccccc3Br)CC2)cc1	0	3	1	57*	-2	6
C=CC(=O)N1CC2CC(C1)c1cccc(=O)n1C2 (configuration not stated)	0	1	0	11	x	x
OCCN1CCN(Cc2ccc(Cl)cc2Cl)CC1	0	8	0	51*	2	1
CN1C(=O)C(=Cc2ccccc2[N+](=O)[O-])C(=O)N(C)C1=O	0	-6	-2	-21	x	x
CN1CCN(Cc2ccnc(Cl)c2)CC1	0	4	-1	-5	x	x
